Screening results (PubChem)
TSHR antagonist = Antagonists of the Thyroid Stimulating Hormone Receptor: HTS campaign; Thyrotropin receptor (Homo sapiens), P16473; TSHR-expressing cells, TSH-stimulated cAMP HTRF, 2 h; stronger effect = lower value; activity change, negative = inhibition, % at 11.5 µM; 330,000 tested, 0.2% active; AID 504810, 2011;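 active means activity change below a set negative limit, meaning inhibition stronger than a set level, cut at about -70% in these data; inconclusive means activity change between two set negative limits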; further: on the % scale 0 is the no-effect control and ±100 the full control effect
Target sequence (P16473 whole entry, looked up): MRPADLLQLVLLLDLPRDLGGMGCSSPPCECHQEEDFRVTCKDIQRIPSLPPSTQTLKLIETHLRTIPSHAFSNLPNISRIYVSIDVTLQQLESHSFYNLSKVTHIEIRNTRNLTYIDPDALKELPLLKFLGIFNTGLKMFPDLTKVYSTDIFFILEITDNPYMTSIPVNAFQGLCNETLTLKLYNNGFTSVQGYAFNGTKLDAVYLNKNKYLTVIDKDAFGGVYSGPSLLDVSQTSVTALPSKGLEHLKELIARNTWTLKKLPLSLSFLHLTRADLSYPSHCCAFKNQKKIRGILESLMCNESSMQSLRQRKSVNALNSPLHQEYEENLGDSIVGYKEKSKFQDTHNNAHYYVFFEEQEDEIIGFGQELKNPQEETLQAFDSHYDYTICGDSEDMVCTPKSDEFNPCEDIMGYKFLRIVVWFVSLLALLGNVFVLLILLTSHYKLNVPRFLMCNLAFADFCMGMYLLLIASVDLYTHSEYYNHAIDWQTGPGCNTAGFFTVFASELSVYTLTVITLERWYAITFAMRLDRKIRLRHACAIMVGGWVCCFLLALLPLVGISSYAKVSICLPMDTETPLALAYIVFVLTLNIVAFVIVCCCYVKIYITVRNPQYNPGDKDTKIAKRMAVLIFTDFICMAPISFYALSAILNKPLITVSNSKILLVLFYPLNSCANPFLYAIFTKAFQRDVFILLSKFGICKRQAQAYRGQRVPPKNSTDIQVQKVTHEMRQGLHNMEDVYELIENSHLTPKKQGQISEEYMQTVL
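TSHR-expressing cells were treated with compounds, then stimulated with TSH at EC80 (4nM final) for 2 hours at 37 deg C. Cellular cAMP was measured by HTRF competition between lysate cAMP and cAMP-d2 for a cryptate-labelled anti-cAMP antibody.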
GLP1R inv ag = qHTS of GLP-1 Receptor Inverse Agonists (Inhibition Mode); Glucagon-like peptide 1 receptor (Homo sapiens), P43220; HEK293 GLP-1R CRE-luciferase, luminescence, 24 h; GLP-1R form is constitutively active; Potency, µM (series often up to 38.3 µM), for inactives: at the top dose activity change, negative = inhibition, actives largely listed as inhibitors; 410,000 tested, 1.6% active; AID 624417, 2012; further: potency means the concentration at half of the fitted maximal effect; on the % scale 0 is the no-effect control and ±100 the full control effect; nearly all actives have a fitted effect of over 55% in size
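Readout was luciferase luminescence, measured 12 min after detection reagent at room temperature. Beforehand, GLP-1R reporter HEK293 cells had sat 12 h, then received compounds for 24 hr at 37 deg C.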
PTHR1 ag = qHTS for PTHR1 Agonists: Primary Screen. Potency, µM (highest dose often 115 µM), without a hit: at the top dose activation, actives largely listed as activators. 410,000 tested, 0.075% active. Parathyroid hormone/parathyroid hormone-related peptide receptor (Homo sapiens), Q03431. HEK293 GP2 PTHR1 cells, GloSensor cAMP luminescence, 1 h; further: potency means the concentration at half of the fitted maximal effect; nearly all actives have a fitted effect of over 55% in size
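HEK-293-derived GP2 cells expressing PTHR1 and a GloSensor cAMP reporter, 3,000/well, plated overnight, given luciferin plus IBMX (each 0.5 mM as added) for 1 h at 37 °C, then compound for 1 h at 37 °C. Luminescence was read after 15 min at room temperature.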
GLP-1R agonist = qHTS of GLP-1 Receptor Agonists | 380,000 tested, 0.007% active | Potency, µM (top dose mostly 45.6 µM), without a hit: at the highest dose activation, actives largely listed as activators | Glucagon-like peptide 1 receptor (Homo sapiens), P43220 | HEK293 GLP-1R CRE-luciferase, luminescence, 4-6 h; cells express a hypersensitive GLP-1R form; further: potency means the concentration at half of the fitted maximal effect; % of control where 0% means no effect
HEK293 tox = qHTS of GLP-1 Receptor Inverse Agonists: Cytotox Screen | HEK293 cAMP-luciferase reporter cells, luminescence, 24 h | Potency, µM (top dose mostly 38.3 µM), without a hit: at the top dose activity change, negative = inhibition, most hits filed as inhibitors | 410,000 tested, 0.13% active;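 further: loss of luciferase light is scored as toxicity; potency means the concentration at half of the fitted maximal effect; on the % scale 0 is the no-effect control and ±100 the full control effect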
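Luminescence readout: signal drop marks cytotoxicity. Plated cells grew 12 h at 37 °C, 5% CO2, received 23 nL compound for 24 h, then got luciferase reagent, read after 12 min at RT.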
An asterisk follows results filed as active; i = inactive; ? = inconclusive; / = no result shown; [ ] = another dose, or the depositor's remark. Compounds with a hit are over-represented: about 1.8% of the library has one in this group of screens. Unless noted, the call rests on the fitted dose curve; in most records, active means well fitted curve in the direction sought with a large enough effect; inconclusive means small, poorly fitted or top-dose-only effect, or another doubt; inactive means no such curve, though single readings can be large; an effect the other way counts as inactive or inconclusive.

SMILES | TSHR antagonist | GLP1R inv ag | PTHR1 ag | GLP-1R agonist | HEK293 tox
O=[N+]([O-])c1cc(C(F)(F)F)ccc1NCCCCNS(=O)(=O)c1ccc(Cl)cc1 | -6.3 | 11.2% | -89.7% | 2.9% | -2.4%[1.53 µM]
COc1cc(CN2CCN(S(=O)(=O)c3ccccc3)CC2)cc(OC)c1OC | -10.1 | 9.0% | -1.7% | 2.6% | 25.6%
FC(F)(F)c1cccc(N2CCN(C(=S)NC3CCCC3)CC2)c1 | -21.3 | 7.94µM* | -21.9%[57.5 µM] | -1.7% | ?
Fc1ccc(-c2nnc(NC3=NCCCCC3)o2)cc1 | -3.1 | 1µM* | -9.5% | -59.8% | 0.3%
CN(Cc1nc(-c2ccc(Cl)cc2)no1)C(=O)CCN1C(=O)[C@H]2CC=CC[C@H]2C1=O | 6.9 | 2µM* | -29.9% | 3.8% | 1.1%
O=C(NCCc1ccccc1)c1cccnc1N1CCCCCC1 | -80.4* | ? | -26.6%[57.5 µM] | 5.0% | 11.4%
Cc1ccsc1/C=N/NC(=O)c1nnn(-c2nonc2N)c1CN(C)c1ccccc1 | -13.0 | 11.2µM* | -33.2% | 1.3% | 1.0%
CCC(C)C(=O)N1c2ccccc2C(=C2SC(C(=O)OC)=C(C(=O)OC)S2)C(=S)C1(C)C (centres undefined) | -14.1 | 10µM* | -82.6% | -1.1% | 9.7%
CC(=O)Nc1ccc(NC(=O)CSc2nc3c([nH]c4ccccc43)c(=O)n2-c2ccccc2F)cc1 | -8.3 | -1.1% | -16.7% | 2.5% | 16.0%
Cc1nc2nc(C)n(CCN3CCOCC3)c(=O)c2c(-c2cccc([N+](=O)[O-])c2)c1C(=O)CCCCCCCCCCN1CCC(c2ccccc2)(c2ccccc2)CC1 | / | 2.82µM* | i | -9.4% | ?
O=[N+]([O-])c1cc(C(F)(F)F)ccc1N1CCC(O)CC1 | 27.5 | -9.6% | i | 19.1% | -1.2%
COc1cccc(CN(C)C(=O)CCN(c2ccccc2)S(=O)(=O)c2ccc(C)cc2)c1OC | -1.8 | 8.91µM* | -24.6% | 15.7% | -11.2%
C=CCc1cc(OC)ccc1OCCOCCN1CCc2ccccc2C1 | -10.3 | 10µM* | i | 18.1% | 3.0%
CC(CCc1ccccc1)NC(=O)CSc1n[nH]c(-c2ccc(F)cc2)n1 (centres undefined) | / | ? | -90.1% | / | -16.9%
O=C(OCc1nnc(-c2ccccc2)o1)c1ccc(-n2cnnn2)cc1 | 3.2 | -5.6% | 27.7% | 13.6% | -1.2%
Cc1ccc(Cn2c(CN3CCC(C(=O)NCc4cccnc4)CC3)cc3ccccc32)cc1 | / | ? | -8.3% | / | -9.4%
CCCCCCNC(=O)c1cccc(-c2ccc(C)c3ccccc23)n1 | 1.0 | 11.2µM* | -2.7% | 8.9% | 0.0%
Cc1cccc(C(=O)NCc2cn3cccc(C)c3n2)c1 | / | 2.9% | -3.7% | / | -2.3%
CC1=C(C(=O)Nc2ccccc2)C(c2ccc(Br)cc2)n2nc(CCCO)nc2N1 (centres undefined) | / | 6.7% | -16.2% | / | -8.5%
CCN(CC)c1nn2c(=O)c(C(=O)NCCc3cccc(C)c3)cnc2s1 | / | -12.7% | i | / | 1.8%
CCc1ccc(OCC(=O)N(Cc2ccc(C)cc2)Cc2ccco2)cc1 | / | ? | -75.2% | / | 8.3%
COc1ccc2nc(C)cc(Nc3ccc(N4CCN(C)CC4)cc3)c2c1 | -3.5 | 5.62µM* | -15.4% | 11.1% | ?
Cc1ccc(S(=O)(=O)N(C)C)cc1NC(=O)COC(=O)/C(=C/c1ccc(F)cc1)c1cccs1 | -46.4 | 10µM* | -6.8% | -1.1% | -9.2%
CCOC(=O)c1ccc(NC(=O)c2cccc3c(=O)c4c([nH]c23)CCCC4)cc1 | / | 8.3% | -0.9% | / | 0.1%
COc1cccc(C(=O)Nc2nnc(C(C)C)s2)c1 | -15.4 | 11.2µM* | -31.6%[57.5 µM] | -11.5% | 6.7%
SMILES | TSHR antagonist | GLP1R inv ag | PTHR1 ag | GLP-1R agonist | HEK293 tox
CCCC(=O)Nc1cc(C(=O)NCc2ccccc2)ccc1S(=O)(=O)c1ccc(Cl)cc1 | / | -18.1% | i | / | 0.5%
O=C(Nc1cccc(F)c1)c1cccnc1NCCc1ccccc1 | -12.7 | 10µM* | -1.9% | 17.1% | -3.6%
CC1(C(=O)O)CCC2(C)CCC3(C)C(=CC(=O)[C@@H]4C5(C)CC[C@H](O[C@H]6O[C@H](C(=O)O)C(O)C(O)[C@H]6O[C@@H]6O[C@H](C(=O)O)C(O)C(O)C6O)C(C)(C)[C@@H]5CCC43C)[C@@H]2C1 (some centres undefined) | / | / | / | 2.1% | /
CCOc1cc(Cl)c(S(=O)(=O)n2cc(C)nc2CC)cc1Cl | / | ? | -41.2% | / | 8.2%
O=C(Nc1ccc(Nc2ccncc2)cc1)c1ccc([N+](=O)[O-])cc1 | -10.6 | 10µM* | -37.6% | -0.8% | ?
Cc1ccc(N(C)S(=O)(=O)c2cccc(C(=O)NCC(c3ccco3)N3CCCC3)c2)cc1 (centres undefined) | 7.7 | 10µM* | -15.9% | -3.8% | 2.6%
COc1ccc(N(CC(=O)Nc2cccc(N(C)S(C)(=O)=O)c2)S(=O)(=O)c2ccc(C)cc2)cc1 | -4.5 | ? | i | 2.3% | -10.4%
CCN1CCN(CCNC(=O)c2ccc3c(c2)N(Cc2cccc(Cl)c2)C(=O)c2ccccc2S3=O)CC1 (centres undefined) | 2.9 | ? | 12.4% | 4.4% | -24.3%
Cc1ccc(-n2nc(C)c3c(C)cc(=O)n(CC(=O)Nc4ccc(Br)cc4F)c32)cc1 | / | 5.8% | -34.6% | / | -2.9%
Cc1cc(/C=C2/SC(=S)N(c3cccc(C(F)(F)F)c3)C2=O)c(C)n1-c1cccnc1 | / | 5.01µM* | -35.0% | 5.7% | -18.0%
O=C(NCC(c1cccs1)N1CCOCC1)c1cn(-c2ccccc2)nc1-c1ccccc1 (centres undefined) | -11.7 | 10µM* | i | 3.4% | -8.9%
O=C(NCCCN1CCCC1)c1ccc2c(c1)N(Cc1ccccc1)CCS2 | -4.9 | ? | -21.2% | 3.4% | 4.47µM*
COc1ccc(CC(=O)Nc2ccc3nc(N4CCCCC4)cc(C)c3c2)cc1 | / | ? | 16.4% | / | -16.6%
CCOc1ccc(S(=O)(=O)N(CC(=O)Nc2ccc3c(c2)OCO3)c2ccccc2)cc1 | / | 7.1% | -15.5% | 0.1% | -2.8%
CCOC(=O)N1CCC(NC(=O)c2ccc3c(c2)N(Cc2ccccc2)CCS3)CC1 | -24.0 | ? | -21.3% | 7.0% | -12.0%
COc1ccccc1-c1c(-c2ccc(O)cc2O)n[nH]c1C(F)(F)F | 1.6 | 11.2µM* | -18.6% | -2.9% | -15.4%
COc1ccccc1N1CCN(C(=O)CCC(=O)N2CCN(c3ccccc3OC)CC2)CC1 | 15.0 | -11.1% | -24.0% | -4.1% | 4.3%
COc1ccc(CCNC(=O)C(=O)NCC(c2ccc3c(c2)OCO3)N2CCOCC2)cc1 (centres undefined) | / | 0.3% | -10.9% | / | -7.4%
